High-throughput results (PubChem)
Cruzain Triton: cruzain (T. cruzi) inhibition with detergent; actives 0.43% (n = 200,000); purified cruzain, Z-FR-AMC fluorescence, 0.01% Triton; P25779; Potency, µM, without a hit: max response, negative = inhibition, most hits filed as inhibitors; active = well fitted curve in the direction sought with a large enough effect; inconclusive = small, poorly fitted or top-dose-only effect, or another doubt; inactive = no such curve, though single readings can be large; an effect the other way counts as inactive or inconclusive;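 note: potency is the fitted concentration of half-maximal effect; plate controls were neutral wells for no effect and buffer without enzyme for full effect; nearly all actives have a fitted effect of over 40% in size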
Target sequence (P25779 123-467 limits assumed): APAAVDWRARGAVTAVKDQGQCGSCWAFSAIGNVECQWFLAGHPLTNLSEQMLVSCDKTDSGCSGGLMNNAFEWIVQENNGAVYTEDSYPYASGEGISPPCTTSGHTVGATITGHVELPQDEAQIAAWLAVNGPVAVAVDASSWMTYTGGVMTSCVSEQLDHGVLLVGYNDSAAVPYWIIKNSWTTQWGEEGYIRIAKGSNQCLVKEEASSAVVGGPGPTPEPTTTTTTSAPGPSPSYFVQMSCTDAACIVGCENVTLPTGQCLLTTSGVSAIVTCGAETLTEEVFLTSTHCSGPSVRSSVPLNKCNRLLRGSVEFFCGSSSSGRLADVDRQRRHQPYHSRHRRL
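Sodium acetate buffer (100 mM, pH 5.5) containing 5 mM DTT and 0.01% Triton X-100 hosted 1.5 nM cruzain and test compound for 15 min at room temperature. Cleavage of 2 uM Z-FR-AMC was then tracked by fluorescence.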
Cruzain noTriton: blocks cruzain activity in detergent-free assay; purified cruzain, Z-FR-AMC fluorescence, no detergent; AID 1476; actives 2.3% (n = 200,000); Potency, µM, for the others: max response, negative = inhibition, usual class: inhibitors; P25779; active = well fitted curve in the direction sought with a large enough effect; inconclusive = small, poorly fitted or top-dose-only effect, or another doubt; inactive = no such curve, though single readings can be large; an effect the other way counts as inactive or inconclusive;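 note: potency is the fitted concentration of half-maximal effect; plate controls were enzyme without inhibitor for no effect and buffer without enzyme for full effect; nearly all actives have a fitted effect of over 40% in size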
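Purified cruzain at 1.5 nM, pre-incubated 15 min with compound at room temperature in 100 mM sodium acetate pH 5.5, 5 mM DTT, 0.00005% Triton X-100. Reaction started with 2 uM Z-FR-AMC; AMC fluorescence increase over 60 s gives rate.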
NS1 function inh: influenza NS1 inhibition; Potency, µM (titrated, usually from 46.1 µM), for the others: top-dose activity, positive = more growth; actives 0.4% (n = 270,000); AID 2326; note: potency is the fitted concentration of half-maximal effect; actives are rising curves; nearly all actives have a fitted effect of over 50% in size
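Read-out: OD600 growth recovery of NS1-expressing budding yeast. Cells grown overnight at 30C in -URA glucose medium, washed, resuspended and diluted 1:100 in 2% galactose assay medium, pH 6.0. Same strain lacking NS1 served as positive control.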
Flu NS1 inh: validation of influenza NS1 protein function inhibitors; shares compounds with NS1 function inh; activity change, negative = inhibition, % at 32.9 µM; AID 492980; 1,400 tested, under 10 active; influenza NS1 function cell assay, 15-point titration; note: 0% is about no effect
Starred values were filed as active, the others as inactive; u = inconclusive; x = no result shown. Many of the other results were omitted from the sample, so hits are more common in it than they were. Unless noted, calls come from the whole dose curve.

SMILES | Cruzain Triton | Cruzain noTriton | NS1 function inh | Flu NS1 inh
COc1cccc(C(=O)NCC(=O)OCC(=O)c2ccccc2)c1 | u | u | 11.9% | x
CC1CN(C(=O)Nc2ccc(C(=O)NCc3cccc(F)c3)cc2)c2ccccc2S1 (stereo not given) | -5.6% | u | x | x
Cc1ccc(C)c2[nH]c(=O)c(CN(Cc3ccc4c(c3)OCO4)Cc3nnnn3Cc3ccco3)cc12 | -1.3% | -6.9% | 11.2µM* | 1.5
Cc1ccc2c(c1)nc(NCCCO)n2C | 8.5% | 2.0% | 0.8% | x
COc1ccc(/C=N/NC(=O)c2cc(-c3ccc(C)cc3C)nc3ccccc23)cc1COC(C)=O | 4.6% | 5.9% | 10µM* | 5.6
COc1ccc(C(=O)NC2CCCCCC2)cc1S(=O)(=O)N1CCCc2ccccc21 | 1.5% | -28.8% | 5.8% | x
O=C(NC(Cc1ccccc1)c1nc2ccccc2[nH]1)c1ccc(Cl)c([N+](=O)[O-])c1 (stereo not given) | -17.0% | -2.1% | 2.4% | x
CCCCn1c(=O)cc(O)c2ccccc21 | -4.3% | -15.3% | 10µM* | 27.4
CCOc1ccc(Nc2sc(C(=O)c3ccc(F)cc3)c(N)c2S(=O)(=O)c2ccc(C)cc2)cc1 | -1.2% | -10.9% | x | x
Cc1ccc(Cl)cc1NC(=O)Nc1cn(CC(C)C)c(=O)c2ccccc12 | -11.7% | 0.2% | x | x
COc1ccc2[nH]c(=O)c(CN(Cc3ccco3)Cc3nnnn3Cc3ccccc3)cc2c1 | 3.9% | 5.4% | 12.6µM* | 11.9
COc1cc([C@@H]2c3cc4c(cc3[C@@H](O[C@@H]3O[C@H]5CO[C@@H](C)O[C@@H]5[C@@H](O)[C@H]3O)[C@@H]3COC(=O)[C@@H]23)OCO4)cc(OC)c1O | 0.4% | -4.0% | x | x
COC(=O)c1ccc(Sc2ccccc2NS(=O)(=O)c2ccc(C)cc2)nc1 | -0.2% | u | u | u
O=C(NCc1cccc(F)c1)c1cccc(NC(=O)c2nsc3ccccc23)c1 | -0.5% | u | x | x
CCOc1ccc(-c2nnn(CC(=O)NCCc3c[nH]c4ccccc34)n2)cc1 | -7.6% | -16.6% | 1.8% | x
O=C(Nc1cc2c(cc1C(=O)c1cccc(Br)c1)OCCO2)c1ccccc1F | 0.9% | -4.5% | x | x
O=C(COc1ccc(Cl)cc1Cl)NC(=S)N1CCCc2ccccc21 | 0.4% | u | 10µM* | u
CCOc1ccc(N2C(=O)CC(Sc3ncccn3)C2=O)cc1 (stereo not given) | -1.4% | -1.9% | -3.5% | x
COc1ccccc1-n1cc(-c2ccc(Br)cc2)[nH]c1=S | x | x | 4.47µM* | -10.5
CCOc1ccc(NC(=S)N2CCc3cc(OC)c(OC)cc3C2COc2ccc3c(C)cc(=O)oc3c2)cc1 (stereo not given) | 6.3% | u | 11.2µM* | 11.3
Cc1ccc(C(c2sc3nc(-c4ccco4)nn3c2O)N2CCN(Cc3ccccc3)CC2)cc1 (stereo not given) | 3.2% | 10.0% | x | x
CC(=O)Nc1ccc(NC(=O)C(C)OC(=O)CCN=C2NS(=O)(=O)c3ccccc32)cc1 (stereo not given) | x | x | 8.2% | x
CC(=O)[C@@H]1[C@H]2[C@H](C(=O)[C@H]3OC[C@@H]2O3)[C@H]2C=Cc3ccccc3N21 | -3.8% | u | x | x
Cc1ccccc1C(=O)Nc1nc(-c2ccc(Br)cc2)ns1 | -4.2% | 20.1% | x | x
COc1ccc(CCNC(=O)C(=O)NCC(c2ccco2)S(=O)(=O)c2ccc(F)cc2)cc1 (stereo not given) | -1.1% | 8.9% | x | x
SMILES | Cruzain Triton | Cruzain noTriton | NS1 function inh | Flu NS1 inh
O=C(NC(=S)Nc1ccc(N2CCCC2)cc1)c1ccccc1[N+](=O)[O-] | -2.4% | u | u | 2.1
COc1cc(NC(=O)N[C@@H](Cc2ccccc2)C(=O)O)cc(OC)c1 | 1.3% | -3.6% | u | 18.4
CC(NCc1ccc(S(N)(=O)=O)cc1)C(=O)N1c2ccccc2CC1C (stereo not given) | x | x | 7.94µM* | 3.0
COC(=O)[C@@H](NC(=O)O[C@@H]1C(=O)c2ccc(OC)cc2O[C@H]1c1ccc2c(c1)OCO2)C(C)C | -2.8% | 11.7% | x | x
CCOC(=O)n1c(=O)oc2ccccc21 | 7.1% | 2.5% | u | x
O=C(c1cc(C(F)(F)F)cc(C(F)(F)F)c1)N1CCC2(CC1)CN(c1ncccn1)C2 | -4.3% | u | x | x
O=C(Nc1c(Cl)cccc1Cl)c1ccc(-c2ccccc2)cc1 | 0.6% | -8.6% | -4.0% | x
N#CCOc1nc(N2CCCCC2)nc(N2CCCCC2)n1 | x | x | -42.6% | x
CN(c1ccccc1)S(=O)(=O)c1ccc(Cl)c(C(=O)Nc2nc3ccccc3[nH]2)c1 | -2.5% | u | 10µM* | 38.4
CC(=O)c1ccc(NC(=O)CSc2nc(C3CC3)nc3ccccc23)cc1 | x | x | -14.0% | x
Cc1ccc(C(=O)N/C(=C/c2ccco2)C(=O)N2CCCCCC2)cc1 | x | x | u | -4.0
Cc1ccc(NC(=O)Cn2c(=O)n(Cc3ccco3)c(=O)c3sc4ccccc4c32)cc1C | -25.5% | 20.4% | x | x
O=C(/C=C/c1ccc(Cl)c([N+](=O)[O-])c1)Nc1cccc(NC(=O)c2ccco2)c1 | -7.8% | u | 17.8µM* | 8.1
O=C1C(=O)N(Cc2ccc(Cl)c(Cl)c2)c2ccccc21 | 1.3% | u | x | x
COc1cccc(OCc2nnc(SCC(=O)N3c4ccccc4Sc4ccc(Cl)cc43)o2)c1 | -4.2% | u | 8.7% | x
CC1=C(C(=O)OC(C)C)C(c2cccc([N+](=O)[O-])c2)n2c(cc(=O)[nH]c2=S)N1 (stereo not given) | -9.8% | 0.7% | 11.2µM* | 36.2
O=[N+]([O-])c1ccc(Sc2ccccn2)nc1 | x | x | 2.2% | x
Cc1ccc(N=Nc2c(N)[nH]n3c(=O)cc(-c4ccccc4)nc23)cc1 | -6.2% | -20.3% | 8.4% | x
Cc1cccc(Cn2c(=O)n(-c3cc(C)cc(C)c3)c(=O)c3oc4ccccc4c32)c1 | 0.2% | 15.2% | x | x
COc1ccc(Nc2nc(Nc3ccc(OC)cc3OC)nc(N3CCOCC3)n2)c(OC)c1 | -2.9% | 4.1% | x | x
CCC(=O)N1CCc2cc(Br)cc(S(=O)(=O)CCC(=O)NCc3ccc(F)cc3)c21 | -1.9% | 7.7% | x | x
Oc1c(Br)cc(Br)cc1CN(Cc1cc(Br)cc(Br)c1O)C1CCCCC1 | -2.8% | -3.2% | 5.1% | x
CC1(O)/C=C\C=C(\CO)C2CC(C)(C)C2(O)CC1 (stereo not given) | 0.9% | -4.3% | x | x
O=C(NCc1ccc(F)cc1)N[C@@H](Cc1ccccc1)C(=O)O | -8.2% | -1.1% | 1µM* | 22.3
CC(C)(C)NC(=O)C(c1ccsc1)N(CCc1ccccc1)C(=O)Cn1nnc2ccccc21 (stereo not given) | 6.1% | 13.2% | u | 4.8
SMILES | Cruzain Triton | Cruzain noTriton | NS1 function inh | Flu NS1 inh
Cc1c(NC(=O)OCCNC(=O)COc2ccc(Cl)cc2Cl)sc(=S)n1C | -4.4% | 14.8% | u | 15.0
Cc1ccc(C)c2[nH]c(=O)c(C(c3nnnn3Cc3ccccc3)N3CCc4ccccc4C3)cc12 (stereo not given) | -4.5% | -12.9% | 10µM* | 11.7
Cc1cc2cc(CN3C(=O)c4ccccc4C3=O)ccc2[nH]1 | -4.1% | -20.8% | u | 21.2
O=C(COC(=O)c1cccc2ccccc12)Nc1ncc(C(F)(F)F)cc1Cl | -7.8% | -3.3% | 4.47µM* | 8.5
CC(C)(C)N(Cc1ccccc1)C(=O)c1cccs1 | x | x | -4.8% | x
O=c1oc2ccccc2c2c1C1O[C@](c3ccsc3)(Cc3ccccc31)O2 | x | x | 13.3% | x
Nc1nc2ncc(=O)[nH]c2c(=O)[nH]1 | 8.6% | 2.2% | x | x
